Data taken from the supplement of paper PMC10849652.
About 7,900 targets were measured; listed, in parts, are those with a hit and a random draw of the rest. About 0.6% of all pairs of compound and target were hits.

What was measured:
Experiment in all cases: log2 fold change, soluble protein after heating vs DMSO (PISA); higher = thermal stabilisation; K562 cells, 10 uM, 30 min; active = over 0.2 and 3.5 SD of the protein, either way, in both replicates (recomputed)
[1] = compound: CC[C@@H]1C(=O)N(C)c2cnc(Nc3ccc(C(=O)NC4CCN(C)CC4)cc3OC)nc2N1C1CCCC1
How it was run: (§1)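 K562 cells at 2×10^6 cells/mL were given 10 μM compound for 30 min. Aliquots then went through 3 min of heating across 48°C-58°C, were pooled, and were extracted in PBS with 0.5% NP-40 at 4°C, and the supernatant after 21,000xg for 90 min was quantified by TMTpro 16plex LC-MS/MS with channel sums equalised. Thermal stability relative to control samples, from duplicates, is given as log2 fold change.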

[2] = compound: CC[C@@H]1C(=O)N(C)c2cnc(Nc3ccc(C(=O)N[C@H]4CC[C@H](N5CCN(CC6CC6)CC5)CC4)cc3OC)nc2N1C(C)C [volasertib]
How it was run: as §1

[3] = compound: CC[C@H](C)N1C=C(C2=C(C=C(C=C21)C3=CN=C(C=C3)N4CCNCC4)C(=O)NCC5=C(C=C(NC5=O)C)C)C
How it was run: as §1

[4] = compound: CC[C@H](C)[C@@H](C(=O)N[C@@H]([C@@H](C)O)C(=O)N[C@@H](CC(C)C)C(=O)[C@]1(CO1)C)NC(=O)[C@H]([C@@H](C)CC)N(C)C(=O)C [epoxomicin]
How it was run: as §1

[5] = compound: CCn1c(C(=O)N(C2CC2)C2CC2)cc2c3c(ncn3C)c(Nc3cc(C)n(C)n3)nc21
How it was run: as §1

[6] = compound: CCn1cc(-c2ccnc3[nH]c(-c4cccc(CN(C)C)c4)cc23)c(-c2ccc(NC(=O)N(C)C)cc2)n1
How it was run: as §1

[7] = compound: CN(C)CC(=O)Nc1ccc2[nH]c(=O)c3ccccc3c2c1
How it was run: as §1

[8] = compound: CN(CCOC1=CC=C(C=C1)C[C@H]2C(=O)NC(=O)S2)C3=CC=CC=N3 (racemic) [rosiglitazone]
How it was run: as §1

[9] = compound: CN1CCC(CNc2ccc3ncc(-c4cccc(OC(F)(F)F)c4)n3n2)CC1
How it was run: as §1

[10] = compound: CN1C2=C(C3=C1C(=O)N(N=C3)CC4=CC(=CC=C4)N)SC(=C2)S(=O)C
How it was run: as §1

Measured: log2 fold change

ATF1 (UniProt P18846)
inactive: [1] 0 | [2] 0.109 | [3] -0.065 | [4] 0.17 | [5] 0.005 | [6] 0.035 | [7] 0.002 | [8] -0.104 | [9] -0.002

ARFGAP2 (UniProt Q8N6H7)
Chain of UniProt Q8N6H7 (Q8N6H7 whole entry, looked up): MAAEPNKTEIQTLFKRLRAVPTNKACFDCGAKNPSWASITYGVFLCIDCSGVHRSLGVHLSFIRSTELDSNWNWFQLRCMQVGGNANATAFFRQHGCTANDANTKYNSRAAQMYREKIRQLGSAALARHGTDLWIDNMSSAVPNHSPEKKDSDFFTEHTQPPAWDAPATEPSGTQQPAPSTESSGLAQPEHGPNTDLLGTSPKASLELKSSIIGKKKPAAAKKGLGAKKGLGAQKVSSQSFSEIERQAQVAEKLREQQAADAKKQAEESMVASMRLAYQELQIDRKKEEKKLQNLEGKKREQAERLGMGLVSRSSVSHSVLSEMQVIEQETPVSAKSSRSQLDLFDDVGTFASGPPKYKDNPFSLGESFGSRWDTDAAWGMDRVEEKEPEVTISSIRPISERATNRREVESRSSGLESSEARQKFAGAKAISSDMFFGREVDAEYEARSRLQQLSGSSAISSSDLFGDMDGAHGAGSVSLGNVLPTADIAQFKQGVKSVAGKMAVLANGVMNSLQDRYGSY
inactive: [1] -0.052 | [3] 0.067 | [4] 0.009 | [5] -0.037 | [6] 0.023 | [7] 0.017 | [8] 0.038 | [10] -0.015 | [9] -0.068
active: [2] -0.257

APAF1 (UniProt O14727)
inactive: [1] -0.123 | [2] -0.076 | [3] 0.187 | [4] -0.045 | [5] -0.231 | [6] -0.009 | [7] 0.037 | [10] 0.148 | [9] -0.088

ACP1 (UniProt P24666)
inactive: [1] 0.084 | [2] -0.102 | [3] -0.001 | [4] 0.03 | [5] -0.034 | [6] 0.077 | [7] 0.12 | [8] 0.167 | [10] 0.099 | [9] -0.061

AKAP8L (UniProt Q9ULX6)
inactive: [1] -0.14 | [3] 0.059 | [4] 0.072 | [5] -0.074 | [6] -0.039 | [7] 0.043 | [8] 0.101 | [10] 0.171 | [9] -0.25
active: [2] -0.394

BRD4 (UniProt O60885)
active: [1] 1.89 | [2] 2.02 | [6] 0.597
inactive: [3] -0.007 | [4] 0.136 | [5] -0.016 | [7] 0.169 | [8] -0.01 | [10] -0.09 | [9] -0.062

ADD2 (UniProt P35612)
inactive: [1] 0.037 | [2] 0.031 | [3] -0.044 | [4] 0.006 | [5] 0.025 | [6] -0.043 | [7] -0.038 | [8] 0.003 | [10] -0.02 | [9] 0.008

BRD3 (UniProt Q15059)
inactive: [3] -0.088 | [5] -0.065 | [7] 0.073 | [8] 0.019 | [10] -0.143 | [9] 0.106
active: [1] 1.63 | [2] 1.46 | [6] 0.681

BTBD6 (UniProt Q96KE9)
inactive: [1] 0.017 | [2] 0.001 | [3] -0.033 | [4] -0.059 | [5] -0.163 | [6] -0.356 | [7] 0.066 | [8] 0 | [10] -0.112 | [9] -0.021

AMD1 (UniProt P17707)
inactive: [1] 0.061 | [2] -0.098 | [3] 0.099 | [4] 0.057 | [5] -0.073 | [6] -0.033 | [7] -0.101 | [8] 0.089 | [9] -0.091

ALDH18A1 (UniProt P54886)
Chain of UniProt P54886 (P54886 whole entry, looked up): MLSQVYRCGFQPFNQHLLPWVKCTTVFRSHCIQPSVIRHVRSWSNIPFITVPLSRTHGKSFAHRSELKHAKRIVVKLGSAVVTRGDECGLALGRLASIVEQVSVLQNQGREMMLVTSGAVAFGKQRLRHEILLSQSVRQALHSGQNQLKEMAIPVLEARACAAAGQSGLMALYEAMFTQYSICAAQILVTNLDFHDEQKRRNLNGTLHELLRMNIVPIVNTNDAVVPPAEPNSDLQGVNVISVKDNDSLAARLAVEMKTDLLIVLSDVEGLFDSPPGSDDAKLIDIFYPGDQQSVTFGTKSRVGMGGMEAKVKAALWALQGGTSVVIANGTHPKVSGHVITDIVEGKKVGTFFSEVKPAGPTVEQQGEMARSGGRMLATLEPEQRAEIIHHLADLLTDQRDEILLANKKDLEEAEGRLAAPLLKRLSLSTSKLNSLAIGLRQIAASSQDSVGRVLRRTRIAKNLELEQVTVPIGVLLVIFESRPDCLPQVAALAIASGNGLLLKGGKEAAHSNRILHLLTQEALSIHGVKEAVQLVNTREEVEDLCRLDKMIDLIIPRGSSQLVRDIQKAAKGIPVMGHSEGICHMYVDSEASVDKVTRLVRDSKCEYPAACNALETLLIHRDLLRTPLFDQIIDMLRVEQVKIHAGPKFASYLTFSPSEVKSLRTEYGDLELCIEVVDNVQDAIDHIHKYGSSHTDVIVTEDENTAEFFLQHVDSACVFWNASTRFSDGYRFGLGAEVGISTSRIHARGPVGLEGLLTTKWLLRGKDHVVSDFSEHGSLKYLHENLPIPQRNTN
inactive: [1] -0.418 | [3] 0.092 | [4] 0.1 | [5] -0.117 | [6] -0.208 | [7] 0.041 | [8] 0.148 | [10] 0.054 | [9] -0.054
active: [2] -0.713

ATP6AP1 (UniProt Q15904)
inactive: [1] -0.05 | [2] -0.02 | [3] 0.033 | [4] 0.09 | [5] 0.011 | [6] 0.037 | [7] -0.074 | [8] 0 | [10] 0.098 | [9] 0.016

AARSD1 (UniProt Q9BTE6)
inactive: [1] -0.042 | [2] -0.227 | [3] -0.121 | [5] -0.046 | [8] 0.085 | [10] 0.283

ATP6V0A1 isoform 3 (UniProt Q93050)
inactive: [1] -0.056 | [2] 0.174 | [3] -0.01 | [4] 0.044 | [5] 0.034 | [6] -0.054 | [7] -0.009 | [8] -0.017 | [10] 0.239 | [9] -0.137

AFDN isoform 5 (UniProt P55196)
Chain of UniProt P55196 (P55196 whole entry, looked up): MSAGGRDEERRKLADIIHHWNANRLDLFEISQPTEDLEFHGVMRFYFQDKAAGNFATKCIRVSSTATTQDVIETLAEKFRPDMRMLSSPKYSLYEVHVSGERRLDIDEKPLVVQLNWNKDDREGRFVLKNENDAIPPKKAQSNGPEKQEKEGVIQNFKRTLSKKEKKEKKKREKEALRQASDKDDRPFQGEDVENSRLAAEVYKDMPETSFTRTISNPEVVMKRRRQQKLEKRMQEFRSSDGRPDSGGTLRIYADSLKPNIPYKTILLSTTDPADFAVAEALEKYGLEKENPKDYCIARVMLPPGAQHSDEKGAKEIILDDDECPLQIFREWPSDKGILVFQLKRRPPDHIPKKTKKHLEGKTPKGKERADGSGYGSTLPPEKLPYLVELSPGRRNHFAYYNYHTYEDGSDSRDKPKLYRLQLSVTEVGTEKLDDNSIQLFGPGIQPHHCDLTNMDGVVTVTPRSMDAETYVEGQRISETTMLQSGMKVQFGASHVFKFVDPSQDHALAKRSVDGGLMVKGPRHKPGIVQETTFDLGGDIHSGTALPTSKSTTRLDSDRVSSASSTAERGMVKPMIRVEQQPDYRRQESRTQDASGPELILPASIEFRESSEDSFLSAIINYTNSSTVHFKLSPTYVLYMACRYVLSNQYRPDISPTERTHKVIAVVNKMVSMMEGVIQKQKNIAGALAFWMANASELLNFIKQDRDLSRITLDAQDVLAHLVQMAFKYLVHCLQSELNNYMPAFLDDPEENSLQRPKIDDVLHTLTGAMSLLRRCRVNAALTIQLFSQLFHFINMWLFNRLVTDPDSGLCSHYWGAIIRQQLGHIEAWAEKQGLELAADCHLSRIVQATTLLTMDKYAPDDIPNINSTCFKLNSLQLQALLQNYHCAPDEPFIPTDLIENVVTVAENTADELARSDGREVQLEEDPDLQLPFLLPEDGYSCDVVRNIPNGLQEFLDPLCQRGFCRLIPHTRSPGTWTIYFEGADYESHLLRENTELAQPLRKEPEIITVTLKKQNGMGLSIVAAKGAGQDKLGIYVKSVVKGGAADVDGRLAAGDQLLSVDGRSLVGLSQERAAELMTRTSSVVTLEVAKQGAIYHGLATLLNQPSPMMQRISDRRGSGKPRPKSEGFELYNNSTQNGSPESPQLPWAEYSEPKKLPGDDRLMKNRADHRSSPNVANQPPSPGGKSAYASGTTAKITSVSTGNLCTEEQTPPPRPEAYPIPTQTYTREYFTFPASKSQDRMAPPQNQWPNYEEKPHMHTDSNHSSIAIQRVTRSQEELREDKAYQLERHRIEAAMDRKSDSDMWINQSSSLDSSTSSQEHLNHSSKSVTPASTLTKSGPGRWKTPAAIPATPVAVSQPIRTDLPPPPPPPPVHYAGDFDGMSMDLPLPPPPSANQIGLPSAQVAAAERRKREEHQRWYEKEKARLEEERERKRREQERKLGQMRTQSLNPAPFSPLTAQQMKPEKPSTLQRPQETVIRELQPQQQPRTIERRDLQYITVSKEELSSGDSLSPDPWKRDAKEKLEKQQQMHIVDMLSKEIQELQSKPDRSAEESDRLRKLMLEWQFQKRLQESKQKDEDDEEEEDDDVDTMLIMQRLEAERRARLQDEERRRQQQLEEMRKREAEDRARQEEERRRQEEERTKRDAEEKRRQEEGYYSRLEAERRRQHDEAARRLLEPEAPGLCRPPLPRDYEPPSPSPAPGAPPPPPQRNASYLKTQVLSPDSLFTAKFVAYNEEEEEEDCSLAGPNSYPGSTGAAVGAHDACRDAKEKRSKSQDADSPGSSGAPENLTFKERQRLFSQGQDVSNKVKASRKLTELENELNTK
inactive: [1] -0.072 | [3] 0.05 | [4] 0.047 | [5] -0.047 | [6] -0.099 | [7] 0.008 | [8] 0.044 | [10] -0.003
active: [2] -0.254 | [9] -0.353

AP4S1 (UniProt Q9Y587)
inactive: [1] -0.117 | [2] -0.321 | [3] 0.059 | [4] -0.006 | [5] -0.056 | [7] 0.027 | [8] 0.024 | [10] 0.078

BAD (UniProt Q92934)
inactive: [1] -0.043 | [2] 0.038 | [3] 0.085 | [4] -0.086 | [5] 0.014 | [6] 0.022 | [7] -0.125 | [8] 0.059 | [10] -0.069 | [9] -0.006

APH1A (UniProt Q96BI3)
inactive: [1] -0.023 | [2] 0.031 | [3] 0.004 | [5] -0.019 | [6] 0.026 | [7] 0.19 | [8] -0.183 | [10] 0.034 | [9] 0.03

ARPP19 (UniProt P56211)
Chain of UniProt P56211 (P56211 whole entry, looked up): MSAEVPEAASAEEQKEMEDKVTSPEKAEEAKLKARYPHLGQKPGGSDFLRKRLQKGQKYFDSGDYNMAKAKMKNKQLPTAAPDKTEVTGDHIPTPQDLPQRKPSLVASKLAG
inactive: [1] 0.013 | [2] 0.016 | [3] -0.01 | [4] 0.041 | [5] 0.029 | [6] -0.052 | [7] 0.032 | [8] 0.001 | [10] 0.069 | [9] -0.041

APOH (UniProt P02749)
Chain of UniProt P02749 (P02749 whole entry, looked up): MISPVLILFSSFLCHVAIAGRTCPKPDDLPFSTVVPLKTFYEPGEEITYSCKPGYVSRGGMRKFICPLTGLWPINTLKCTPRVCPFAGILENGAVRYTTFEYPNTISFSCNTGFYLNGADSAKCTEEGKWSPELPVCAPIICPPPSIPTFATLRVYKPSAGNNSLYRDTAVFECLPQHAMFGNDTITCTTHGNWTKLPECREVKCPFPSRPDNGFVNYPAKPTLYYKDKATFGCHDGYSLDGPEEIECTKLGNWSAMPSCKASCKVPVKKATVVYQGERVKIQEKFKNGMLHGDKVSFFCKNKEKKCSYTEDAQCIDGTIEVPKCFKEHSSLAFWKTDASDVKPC
inactive: [1] -0.397 | [2] -0.443 | [3] -0.167 | [5] -0.171 | [6] 0.078 | [7] -0.141 | [8] -0.048 | [10] 0.48 | [9] 0.077

ACTBL2 (UniProt Q562R1)
inactive: [1] -0.121 | [2] 0.153 | [3] -0.133 | [4] -0.1 | [5] 0.05 | [6] 0.162 | [7] -0.3 | [8] 0.07 | [10] 0.011 | [9] 0.065

ASB6 (UniProt Q9NWX5)
Chain of UniProt Q9NWX5 (Q9NWX5 whole entry, looked up): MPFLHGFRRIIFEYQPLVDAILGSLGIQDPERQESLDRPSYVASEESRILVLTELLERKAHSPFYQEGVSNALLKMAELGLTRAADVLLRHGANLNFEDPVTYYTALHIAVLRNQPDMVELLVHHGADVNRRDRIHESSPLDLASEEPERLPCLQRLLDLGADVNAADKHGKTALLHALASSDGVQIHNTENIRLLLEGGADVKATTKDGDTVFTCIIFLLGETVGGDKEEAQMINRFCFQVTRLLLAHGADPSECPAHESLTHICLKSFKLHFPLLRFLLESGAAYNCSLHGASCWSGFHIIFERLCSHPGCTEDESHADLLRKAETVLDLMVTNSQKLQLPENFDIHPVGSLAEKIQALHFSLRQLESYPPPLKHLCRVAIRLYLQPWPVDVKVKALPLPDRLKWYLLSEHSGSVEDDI
inactive: [1] 0.047 | [2] -0.321 | [3] 0.028 | [4] -0.094 | [5] -0.016 | [6] -0.076 | [7] 0.041 | [8] 0.067 | [9] -0.083

AKAP8 (UniProt O43823)
inactive: [1] 0.069 | [3] -0.017 | [4] 0.003 | [5] 0.02 | [6] 0.026 | [7] -0.03 | [8] 0.017 | [10] 0 | [9] -0.131
active: [2] -0.268

ABITRAM (UniProt Q9NX38)
Chain of UniProt Q9NX38 (Q9NX38 whole entry, looked up): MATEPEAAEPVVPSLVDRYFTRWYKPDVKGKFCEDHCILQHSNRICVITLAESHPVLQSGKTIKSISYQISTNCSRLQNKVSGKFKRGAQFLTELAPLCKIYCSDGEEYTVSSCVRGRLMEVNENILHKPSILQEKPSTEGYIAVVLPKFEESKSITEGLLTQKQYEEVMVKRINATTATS
inactive: [1] 0.033 | [2] -0.11 | [3] 0.088 | [4] 0.055 | [6] 0.137 | [7] 0.051 | [8] 0.139 | [10] -0.034 | [9] -0.093

APOBEC3G (UniProt Q9HC16)
Chain of UniProt Q9HC16 (Q9HC16 whole entry, looked up): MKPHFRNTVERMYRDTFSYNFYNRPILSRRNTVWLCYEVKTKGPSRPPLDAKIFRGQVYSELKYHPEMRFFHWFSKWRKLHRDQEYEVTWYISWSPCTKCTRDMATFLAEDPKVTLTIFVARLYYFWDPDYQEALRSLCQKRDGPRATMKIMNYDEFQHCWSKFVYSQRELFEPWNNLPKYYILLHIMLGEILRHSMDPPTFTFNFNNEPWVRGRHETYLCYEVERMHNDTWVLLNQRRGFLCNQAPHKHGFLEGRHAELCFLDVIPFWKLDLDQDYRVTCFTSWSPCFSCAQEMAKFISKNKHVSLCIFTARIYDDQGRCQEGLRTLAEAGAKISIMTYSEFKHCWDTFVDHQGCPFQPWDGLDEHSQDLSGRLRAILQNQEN
inactive: [1] 0.267 | [2] -0.008 | [3] 0.051 | [4] -0.146 | [5] 0.006 | [7] -0.148 | [8] -0.115 | [10] 0.025

ANK2 (UniProt Q01484)
inactive: [1] 0.049 | [2] -0.071 | [3] -0.003 | [5] -0.1 | [6] 0.122 | [7] -0.018 | [8] 0.03 | [10] -0.128 | [9] -0.223

ARHGAP4 isoform 2 (UniProt P98171)
inactive: [1] -0.044 | [2] -0.112 | [3] 0.048 | [5] -0.048 | [7] 0.036 | [8] 0.293
active: [10] 0.757

ACSL1 (UniProt P33121)
inactive: [1] -0.09 | [2] -0.183 | [3] 0.012 | [4] 0.018 | [5] 0.05 | [6] -0.031 | [7] 0 | [8] 0.003 | [10] -0.064
active: [9] -0.393

ADD2 isoform 9 (UniProt P35612)
inactive: [2] -0.1 | [8] 0.196

ABCA3 (UniProt Q99758)
inactive: [1] -0.155 | [2] -0.093 | [4] 0 | [5] -0.035 | [6] 0.168 | [7] 0.108 | [8] -0.172 | [10] -0.013 | [9] -0.263

BDH2 (UniProt Q9BUT1)
inactive: [2] -0.126 | [5] 0 | [6] 0.005 | [7] 0.367 | [8] 0.001 | [10] -0.028 | [9] -0.033

ACVR1 (UniProt Q04771)
active: [9] 0.925
inactive: [1] -0.104 | [2] -0.2 | [4] 0.16 | [5] -0.036 | [6] 0.065 | [7] -0.095 | [10] -0.111

BAP18 isoform 3 (UniProt Q8IXM2)
inactive: [5] -0.028 | [6] 0.028 | [9] 0.2

BSCL2 isoform 4 (UniProt Q96G97)
Chain of UniProt Q96G97 (Q96G97 whole entry, looked up): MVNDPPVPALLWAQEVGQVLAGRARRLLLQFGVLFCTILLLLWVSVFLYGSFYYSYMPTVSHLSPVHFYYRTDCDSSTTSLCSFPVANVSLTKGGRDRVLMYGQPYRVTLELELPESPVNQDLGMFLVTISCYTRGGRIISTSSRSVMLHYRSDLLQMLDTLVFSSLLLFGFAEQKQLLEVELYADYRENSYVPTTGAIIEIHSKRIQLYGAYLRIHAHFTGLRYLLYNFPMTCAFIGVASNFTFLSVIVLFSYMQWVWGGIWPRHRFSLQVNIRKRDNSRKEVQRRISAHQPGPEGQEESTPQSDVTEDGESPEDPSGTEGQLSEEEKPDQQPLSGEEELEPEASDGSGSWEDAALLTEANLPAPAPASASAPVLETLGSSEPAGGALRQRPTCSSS
inactive: [2] 0.072 | [3] 0.093 | [4] -0.05 | [5] -0.004 | [6] 0 | [7] -0.006 | [8] -0.001 | [10] -0.005 | [9] -0.057
